A number with no mark means an inactive call.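 The calls were made as follows: active = AUC reduced over 20% with Padj below 0.05 in at least 2 of 3 replicates; inactive = otherwise.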
Legend:
Roseburia intestinalis = test: growth AUC relative to DMSO control (median of replicates) (fraction); higher = more growth (less inhibition), active = hit call of the paper; details: 20 µM; 24 h
How it was run: (§1)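 Area under the growth curve was normalised to the plate median of solvent-only wells, or to row and column medians on the industrial chemical plate. Growth curves came from anaerobic gut bacterial monocultures in mGAM at 37 °C, seeded at OD600 0.05 with 20 µM compound (1% DMSO), and read at OD600 hourly for 24 h with the minimum OD set to 0. The value is the median of three biological replicates grown on separate days.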

Streptococcus salivarius = test: as above; details: 20 µM; 24 h
How it was run: as §1

SMILES | growth AUC (Roseburia intestinalis) | growth AUC (Streptococcus salivarius)
O=C(O)COc1ccc(Cl)cc1Cl | 1.03 | 0.989
C[C@H]1[C@H](c2ccc(Cl)cc2)SC(=O)N1C(=O)NC1CCCCC1 | 0.922 | 0.985
CCC1COC(Cn2cncn2)(c2ccc(Cl)cc2Cl)O1 (stereo not drawn) | 0.936 | 0.948
CC(C)(COCc1cccc(Oc2ccccc2)c1)c1ccc(OC(F)(F)Br)cc1 | 1.05 | 0.966
CCCN(CCCl)c1c([N+](=O)[O-])cc(C(F)(F)F)cc1[N+](=O)[O-] | 0.989 | 0.928
CN(C(=O)COc1nc2ccccc2s1)c1ccccc1 | 1.08 | 1
CCN(CC)N=O | 1 | 0.964
Cc1nnc(-c2ccccc2)c(=O)n1N | 0.97 | 1.06
CCCN(CCC)N=O | 0.988 | 0.967
CC(C)C(C(=O)OC(C#N)c1cccc(Oc2ccccc2)c1)c1ccc(OC(F)F)cc1 (stereo not drawn) | 0.977 | 0.993
O=C1C=CC(=O)C=C1 | 1.08 | 0.979
Cc1ccc2nc3sc(=O)sc3nc2c1 | 0.892 | 0.983
CCc1cnc(C2=NC(C)(C(C)C)C(=O)N2)c(C(=O)O)c1 (stereo not drawn) | 1.02 | 1.02
CN(C)C1CSSSC1.O=C(O)C(=O)O | 1.2 | 0.994
O=c1c2cc(F)ccc2nc(-n2cncn2)n1-c1ccc(Cl)cc1Cl | 0.975 | 1.02
C/C(=N\NC(=O)Nc1cc(F)cc(F)c1)c1ncccc1C(=O)[O-].[Na+] | 1.06 | 0.988
CC(C)N(C)S(=O)(=O)NC(=O)c1cc(-n2c(=O)cc(C(F)(F)F)n(C)c2=O)c(F)cc1Cl | 1.03 | 0.998
O=C(NC(=O)c1c(F)cccc1F)Nc1cc(Cl)c(OC(F)(F)C(F)C(F)(F)F)cc1Cl (stereo not drawn) | 1.02 | 0.958
COC(=O)NC(=S)Nc1ccccc1NC(=S)NC(=O)OC | 0.979 | 0.98

— the supplement of paper PMC12669032
